Data taken from the supplement of paper PMC3545927.
Some of the results follow. No count for the full screen is at hand.

B1: FS-2987 (peptide)
chain: CARLKKFQEAAGNASASA
B2: TV1 (peptide)
chain: CAGENLYFQSAGNASASA
B3: HC1191 (peptide)
chain: CAPINAYTTGAGNASASA
B4: FS-404 (peptide)
chain: CACHRRMRRGAGNASASA
B5: FS-742 (peptide)
chain: CAAESRACRGAGNASASA
B6: FS-2 (peptide)
chain: CAAERRRRRGAGNASASA
B7: FS-969 (peptide)
chain: CAAERRHYRPAGNASASA
B8: CS4 (peptide)
chain: CADEVDNKVKAGNASASA
B9: HC1072 (peptide)
chain: CAPGAATAFVAGNASASA
B10: HC789 (peptide)
chain: CASVAATLGFAGNASASA
B11: FS-531 (peptide)
chain: CAGLRRRRRFAGNASASA
B12: FS-1347 (peptide)
chain: CAILTRRRRFAGNASASA
B13: FS-173 (peptide)
chain: CAKDYRRIRFAGNASASA
B14: FS-1164 (peptide)
chain: CARVARRRRFAGNASASA
B15: FS-1497 (peptide)
chain: CATQVRRRRFAGNASASA
B16: FS-1654 (peptide)
chain: CARSADGRRFAGNASASA

Molecular target: furin, P09958
Assay: furin cleavage Z-score vs untreated control; higher = more cleavage, active = 3.5 or more, inactive = 1 or less, 8 variable residues between constant flanks
Procedure, shortened: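 Furin-free reactions served as the baseline for the cleavage Z-score, which is the log read count lowess-adjusted and scaled by median absolute deviation. Counts came from released DNA, adapter-tagged by PCR and sequenced. Purified furin had cut 8-mer peptides fused to a cDNA oligonucleotide on magnetic beads during 7.5, 15 or 30 min at 1:10 enzyme:substrate.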
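Also: purified furin at 1:10 enzyme:substrate in 50 mM HEPES pH 7.5.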

furin, P09958, sequence (P09958 whole entry): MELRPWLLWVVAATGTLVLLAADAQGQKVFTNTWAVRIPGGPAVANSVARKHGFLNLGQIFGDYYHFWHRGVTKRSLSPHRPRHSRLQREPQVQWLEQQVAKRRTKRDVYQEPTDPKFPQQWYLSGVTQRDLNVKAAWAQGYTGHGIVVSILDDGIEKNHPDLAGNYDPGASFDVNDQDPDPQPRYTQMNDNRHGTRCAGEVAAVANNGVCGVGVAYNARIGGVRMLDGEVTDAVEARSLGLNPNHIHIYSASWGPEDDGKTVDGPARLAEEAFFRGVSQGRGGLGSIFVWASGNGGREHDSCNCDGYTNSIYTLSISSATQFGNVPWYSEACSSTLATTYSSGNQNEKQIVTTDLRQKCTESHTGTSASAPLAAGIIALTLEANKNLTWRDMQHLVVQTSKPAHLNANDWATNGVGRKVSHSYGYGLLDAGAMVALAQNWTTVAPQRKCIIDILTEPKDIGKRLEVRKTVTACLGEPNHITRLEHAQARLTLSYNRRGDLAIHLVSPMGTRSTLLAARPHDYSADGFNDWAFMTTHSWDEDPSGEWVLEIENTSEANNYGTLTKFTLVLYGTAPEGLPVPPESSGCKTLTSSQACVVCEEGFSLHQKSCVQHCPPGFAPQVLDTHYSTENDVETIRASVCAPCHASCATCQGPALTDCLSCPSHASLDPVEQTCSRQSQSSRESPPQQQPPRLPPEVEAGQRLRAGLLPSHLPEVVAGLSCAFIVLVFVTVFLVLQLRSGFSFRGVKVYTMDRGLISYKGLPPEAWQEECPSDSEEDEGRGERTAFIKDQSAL

Row | Sequence | furin cleavage Z-score (7.5 min) | furin cleavage Z-score (15 min) | furin cleavage Z-score (30 min)
1 | B1 | -0.948 (inactive) | -1.1 (inactive) | -1.63 (inactive)
2 | B2 | -1.03 (inactive) | -1.63 (inactive) | -0.511 (inactive)
3 | B3 | 0.157 (inactive) | 0.17 (inactive) | 0.965 (inactive)
4 | B4 | 10.7 (active) | 8.52 (active) | 8.21 (active)
5 | B5 | -0.725 (inactive) | -0.739 (inactive) | -0.66 (inactive)
6 | B6 | 4.28 (active) | 3.26 | 2.64
7 | B7 | 0.389 (inactive) | 0.437 (inactive) | 0.0544 (inactive)
8 | B8 | -0.725 (inactive) | -1.22 (inactive) | -1.28 (inactive)
9 | B9 | 0.989 (inactive) | 1.72 | 0.199 (inactive)
10 | B10 | 1.93 | 0.468 (inactive) | 0.352 (inactive)
11 | B11 | 7.13 (active) | 8.7 (active) | 7.24 (active)
12 | B12 | 8.01 (active) | 8.67 (active) | 7.5 (active)
13 | B13 | 0.143 (inactive) | -0.374 (inactive) | 0.736 (inactive)
14 | B14 | 8.04 (active) | 10 (active) | 7.4 (active)
15 | B15 | 6.78 (active) | 10.5 (active) | 7.46 (active)
16 | B16 | -0.463 (inactive) | -0.885 (inactive) | -0.419 (inactive)
